Laboratory results published in PubChem BioAssay (NCATS).
“And” between values parts separate entries of the source, which are not always exact repeats. Equal values may be shown once. Records with an inconclusive call do not appear. For part of these data: Entries with a potency or affinity are not part of this list. The source made the active and inactive calls. Unless noted, the rule behind the calls is not given here.

What was measured:
[1] = qHTS assay for small molecule antagonists of the retinoid-related orphan receptor gamma (ROR-gamma) signaling pathway - cell viability counter screen (AID 720652; active = well fitted curve in the direction sought with a large enough effect in the repeat runs; an effect the other way counts as inactive or inconclusive;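 note: compound exposure lasted 16 hr before ATP read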; note: potency is the fitted concentration of half-maximal effect)
Summary of the method: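 CHO RORE-LUC/TET-ROR line, 1,000 cells/well, 37 C 5% CO2 5 hr; cpd or DMSO + doxycycline induction, 16 hr. CellTiter-Glo, 30 min RT, luminescence = ATP content.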

[2] = qHTS assay for small molecule agonists of the antioxidant response element (ARE) signaling pathway measured by Nrf2-dependant transcriptional activity - cell viability counter screen (AID 720653; active = well fitted curve in the direction sought with a large enough effect in the repeat runs; an effect the other way counts as inactive or inconclusive; note: potency is the fitted concentration of half-maximal effect; for max response: % is set by controls: 0 for no effect and ±100 for the full control effect); conditions: ARE-bla HepG2 viability, CellTiter-Glo ATP luminescence, 16 h; max response: hits give low values
Summary of the method: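 Cytotoxicity counter screen: intracellular ATP quantified by CellTiter-Glo luminescence in the same ARE-bla HepG2 plates, after 16 h compound exposure and a 2 h beta-lactamase substrate step.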

[3] = qHTS Assay for Identifying Gametocytocidal Compounds (AID 743244; active = well fitted curve in the direction sought with a large enough effect; an effect the other way counts as inactive or inconclusive; note: potency is the fitted concentration of half-maximal effect;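 for max response: % is set by controls: 0 for no effect and ±100 for the full control effect; actives lower the fluorescent signal which means gametocytes are killed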); conditions: P. falciparum 3D7 stage III-V gametocytes, alamarBlue, 72 h; max response: hits give low values
Summary of the method: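 Stage III–V gametocytes of P. falciparum 3D7 were seeded at 20,000 cells/well onto pre-dispensed compounds. After 72 h, 37 °C, 5% CO2, alamarBlue was added for another 24 h.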

[4] = qHTS assay for cell viability of HEK293 cells (AID 743288; active = well fitted curve in the direction sought with a large enough effect; an effect the other way counts as inactive or inconclusive; note: nearly all actives have a fitted effect of over 50% in size; note: potency is the fitted concentration of half-maximal effect; for max response: % is set by controls: 0 for no effect and ±100 for the full control effect); conditions: ATP luminescence (CellTiter-Glo), 18 h; max response: hits give low values
Summary of the method: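 Steps: plate 2,000 parental HEK293 cells per well; incubate ≥5 h, 37 C; add compounds in DMSO; incubate 18 h, 37 C; add CellTiter-Glo; wait 30 min at room temperature; read luminescence.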

[5] = qHTS assay for cell viability of the p53RE-bla HCT-116 cell line (AID 743292; active = well fitted curve in the direction sought with a large enough effect; an effect the other way counts as inactive or inconclusive; note: nearly all actives have a fitted effect of over 55% in size; note: potency is the fitted concentration of half-maximal effect)
Summary of the method: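 Luminescent ATP quantitation (CellTiter-Glo) served as the viability read-out; reagent was added after 16 h compound exposure at 37 C and read after 30 min at room temperature. Cells: p53RE-bla HCT-116, 4,000 per well.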

[6] = Ebola virus entry assay, ratio channel
[7] = Ebola virus entry assay, green channel fluorescence
[8] = Ebola virus entry assay, reporter ratio channel; Channel type: primary
[9] = Ebola virus entry assay, blue channel (ratio component)

CCCCC(CC)COC(=O)c1ccccc1C(=O)OCC(CC)CCCC (stereo not given)
inactive: Potency [1] | max response [2] -8.88% and -12.5% | max response [3] 10.4% | max response [4] -14% and -11% | Potency [5] | outcome [6] | outcome [7] | outcome [8] | outcome [9]

CC(C)NCC(O)c1ccc([N+](=O)[O-])cc1 (stereo not given)
inactive: max response [3] -16.1% | outcome [6] | outcome [7] | outcome [8] | outcome [9]

CS(=O)(=O)c1ccc(C(=O)C2C(=O)CCCC2=O)c([N+](=O)[O-])c1
inactive: max response [2] -7.62% | max response [3] -23.2% | max response [4] -4.44% | Potency [5] | outcome [6] | outcome [7] | outcome [8] | outcome [9]

Nc1ccc([N+](=O)[O-])cc1
inactive: Potency [1] | max response [2] -0.336% | max response [3] -13.4% | max response [4] -4.75% | Potency [5] | outcome [6] | outcome [7] | outcome [8] | outcome [9]

O=[N+]([O-])/N=C1\NCCN1Cc1ccc(Cl)nc1
inactive: max response [2] 8.85% | max response [3] 3.56% and 4.82% | max response [4] -6.64% | Potency [5] | outcome [6] | outcome [7] | outcome [8] | outcome [9]

C=CC(=O)NCNC(=O)C=C
inactive: Potency [1] | max response [2] 1.98% and -12.5% | max response [3] 11% | max response [4] 3.56% and -2.17% | Potency [5] | outcome [6] | outcome [7] | outcome [8] | outcome [9]

Nc1ccc(N=Nc2ccccc2)cc1
inactive: max response [2] -5.85% | max response [3] 11.9% | max response [4] -0.712% | Potency [5] | outcome [6] | outcome [7] | outcome [8]

COc1nn(CSP(=S)(OC)OC)c(=O)s1
inactive: max response [2] -11.6% | max response [3] 14.2% | max response [4] -26% | Potency [5] | outcome [6] | outcome [7] | outcome [8] | outcome [9]

CCCCCCCCCC(CC)c1ccc(S(=O)(=O)O)cc1 (stereo not given)
inactive: max response [2] -0.0281% and -4.65% | max response [3] -5.24% and 45.2% | max response [4] -11.2% and -4.04% | Potency [5] | outcome [7]
active: AC50 [6] 31.6 µM | AC50 [8] 31.6 µM

N#C/C(=C1\SCC(c2ccccc2Cl)S1)n1ccnc1 (stereo not given)
inactive: outcome [7] | outcome [8] | outcome [9]

CN1CCN(c2c(F)cc3c(=O)c(C(=O)O)cn4c3c2OCN4C)CC1
inactive: outcome [7] | outcome [8] | outcome [9]

Nc1cccc2c(N)cccc12
active: Potency [3] 25.1 µM | AC50 [8] 35.5 µM
inactive: max response [2] -13.9% | outcome [6]

[Cl][In]([Cl])[Cl]
inactive: outcome [7]

CCCCCCCCCCCCCC[N+](C)(C)C
active: AC50 [6] 25.1 µM | AC50 [8] 25.1 µM

N[C@H]1C(O)O[C@H](CO)[C@@H](O)[C@@H]1O (stereo not given in full)
inactive: outcome [7] | outcome [8] | outcome [9]

CCOC(=O)C(=O)CCCCCCl
inactive: outcome [7] | outcome [8] | outcome [9]

OCCCc1ccccc1
inactive: outcome [7] | outcome [8] | outcome [9]

Cc1ccccc1N=Nc1ccc(N=Nc2c(O)ccc3ccccc23)c(C)c1
inactive: outcome [7] | outcome [8] | outcome [9]

C=CCNC(N)=S
inactive: outcome [7] | outcome [8] | outcome [9]

C/C(=C1\CCOC(=O)S1)N(C=O)Cc1cnc(C)nc1N
inactive: outcome [7] | outcome [8] | outcome [9]

CC1=C(C(=O)O)N2C(=O)[C@@H](N)[C@H]2SC1
inactive: outcome [7] | outcome [8] | outcome [9]

CC(=O)Oc1ccccc1C(=O)O
inactive: outcome [7] | outcome [8] | outcome [9]

OCc1ccccn1
inactive: outcome [7] | outcome [8] | outcome [9]

COc1ncnc(NS(=O)(=O)c2ccc(N)cc2)c1OC
inactive: outcome [7] | outcome [8] | outcome [9]

CC(C)CCCC(C)CCCC(C)CCCCC(C)CCCC(C)CCCC(C)C (stereo not given)
inactive: outcome [7] | outcome [8] | outcome [9]

CCN1CCN(c2cc3c(cc2F)c(=O)c(C(=O)O)cn3C2CC2)CC1
inactive: outcome [7] | outcome [8] | outcome [9]

CC(=O)[O][Hg][c]1ccccc1
active: Potency [1] 1.33 µM | Potency [2] 35.5 µM and 14.1 µM | Potency [3] 1.12 µM | Potency [4] 7.08 µM and 22.4 µM | Potency [5] 8.91 µM and 10 µM | AC50 [6] 4.47 µM | AC50 [8] 4.47 µM

CN1C(=O)CC[C@H]1c1cccnc1
inactive: outcome [7] | outcome [8] | outcome [9]

Cc1cc(-c2ccccc2)nnc1NCCN1CCOCC1
inactive: outcome [7] | outcome [8] | outcome [9]

CN(C)c1ccc(N=NS(=O)(=O)O)cc1
inactive: outcome [6] | outcome [8]

O=S(=O)(O)C(F)(F)C(F)(F)C(F)(F)C(F)(F)F
inactive: max response [2] -3.1% and 4.61% | max response [3] -9.45% | max response [4] -11.1% and -18% | Potency [5] | outcome [6] | outcome [8]

[O-][n+]1cccc(/C(Cl)=N/OC[C@@H](O)CN2CCCCC2)c1
inactive: outcome [7] | outcome [8] | outcome [9]

CCCCC(CC)COC(=O)c1ccc(N(C)C)cc1 (stereo not given)
inactive: outcome [7] | outcome [8] | outcome [9]

NCCCC(N)(C(=O)O)C(F)F (stereo not given)
inactive: outcome [7] | outcome [8] | outcome [9]

CCCCCCCCOc1ccc(C(=O)c2ccccc2)c(O)c1
inactive: outcome [7] | outcome [8] | outcome [9]

CCCCOC(=O)c1ccccc1C(=O)OCc1ccccc1
inactive: Potency [1] | max response [2] -1.29% and -2.62% | max response [3] 13.2% | max response [4] -13.6% and -13.5% | Potency [5] | outcome [6] | outcome [8] | outcome [9]

CCN(CC)CCNC(=O)c1ccc(NC(C)=O)cc1
inactive: outcome [7] | outcome [8] | outcome [9]

[O-][n+]1cccc(CO)c1
inactive: outcome [7] | outcome [8] | outcome [9]

Cc1cccc(C)c1NC(=O)c1ccccc1C(=O)O
inactive: outcome [7] | outcome [8] | outcome [9]

COc1ccccc1N1CCN(CC(O)COc2cc(OC)c(OC)c(OC)c2)CC1 (stereo not given)
inactive: outcome [7] | outcome [8] | outcome [9]

CCN(CC)CCc1nc(-c2ccccc2)no1
inactive: outcome [7] | outcome [8] | outcome [9]

NCCS
inactive: outcome [7] | outcome [8] | outcome [9]

Fc1cc(Br)ccc1CBr
inactive: outcome [7] | outcome [8] | outcome [9]

O=C(Nc1ccc(Oc2ccc(Cl)cc2)c(Cl)c1)c1cc(I)cc(I)c1O
inactive: outcome [7] | outcome [8] | outcome [9]

O=C(O)CC(O)C(=O)O (stereo not given)
inactive: outcome [7] | outcome [8] | outcome [9]

CCCN(CCC)c1c([N+](=O)[O-])cc(S(N)(=O)=O)cc1[N+](=O)[O-]
inactive: max response [4] -4.88% | Potency [5]
active: AC50 [6] 8.91 µM | AC50 [8] 8.91 µM

Nc1c(Cl)c(Cl)c(Cl)c(Cl)c1Cl
inactive: max response [2] 1.83% | max response [3] 4.37% | max response [4] -4.75% | Potency [5] | outcome [6] | outcome [8] | outcome [9]

O=C(O)Cc1ccccc1Oc1ccc(Cl)cc1Cl
inactive: outcome [7] | outcome [8] | outcome [9]

O=C(O)c1ccccc1NCCc1ccccc1
inactive: outcome [7] | outcome [8] | outcome [9]

CC(=O)N[C@@H](CCC(N)=O)C(=O)O
inactive: outcome [7] | outcome [8] | outcome [9]

CCN1CCc2nc(N)oc2CC1
inactive: outcome [7] | outcome [8] | outcome [9]
